High-throughput results deposited in PubChem by National Center for Advancing Translational Sciences (NCATS).
VP16 counter = inhibits Gal4-VP16 luciferase reporter, ROR gamma counter-screen; Drosophila S2 Gal4-VP16 UAS-luciferase, luminescence, 20 h; Potency, µM (titrated, usually from 53.6 µM), hits mostly inhibitors; 310,000 compounds, 3.5% hits;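 further: Gal4-VP16 expression switched on by copper sulfate through the metallothionein promoter; nearly all actives have a fitted effect of over 50% in size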
TRPV1 PAM = enhances activation of the human vanilloid receptor TRPV1; TRPV1-expressing cells, Fluo-8 calcium influx, capsaicin EC20 potentiation; 320,000 compounds, 0.02% hits; potentiation, % at 8.33 µM; in the data active means potentiation above about 80%; inconclusive means between about 30% and that limit
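TRPV1-expressing cells were cultured overnight at 35.5C and loaded with Fluo-8 calcium dye for 40 to 90 min at room temperature. After a 10 s baseline, compound was added and calcium influx was read kinetically for 3 min (ex 480/em 520 nm).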
RORg inh = inhibitors of mouse ROR gamma transcriptional activity. Drosophila S2 Gal4-RORgamma UAS-luciferase reporter, 20 h. AID 2551. 310,000 compounds, 5.4% hits. P51450. Potency, µM (top dose mostly 53.6 µM), hits mostly inhibitors; further: nearly all actives have a fitted effect of over 60% in size
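Stable Schneider cell line, Gal4 DNA-binding domain fused to ROR gamma, UAS-luciferase. Cmpd 1 hr RT → CuSO4 700 uM final → 20 hr RT → luciferase reagent 10 min → luminescence.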
uPA generation = cell surface uPA generation inhibition | cell surface uPA generation assay, qHTS | Potency, µM (highest dose often 38.3 µM), usual class: inhibitors | 330,000 compounds, 0.31% hits; active means well fitted inhibition curve with a large enough effect; inconclusive means small, poorly fitted or top-dose-only effect; inactive means no such curve, though single readings can be large or run the other way; tested in mouse RAW 264.7 cells; further: nearly all actives have a fitted effect of over 55% in size
TRPV1 agonist = human TRPV1 agonism | TRPV1-expressing cells, Fluo-8 calcium influx, agonist mode | activation, % at 8.33 µM | AID 540275 | 320,000 compounds, 0.19% hits; in the data active means activation above about 80%; inconclusive means between about 30% and that limit
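Cells expressing TRPV1 were dye-loaded with Fluo-8 and read kinetically: 10 s baseline, 3 min after compound (agonist portion), then 2 min after EC20 capsaicin (allosteric enhancer portion). Calcium-bound dye fluorescence at 480/520 nm.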
Of the large screens only hits and unclear results are named; the others gave an inactive call. Most compounds without a hit are left out; they make up all but 5.8% or so of the library. Unless noted, the call rests on the fitted dose curve; in most records, active means well fitted curve in the direction sought with a large enough effect; inconclusive means small, poorly fitted or top-dose-only effect, or another doubt; inactive means no such curve, though single readings can be large; an effect the other way counts as inactive or inconclusive.

CCOc1ccccc1Nc1nc(-c2sc(NC(=O)c3cccc(Cl)c3)nc2C)cs1	RORg inh 11µM
COc1ccccc1-n1c(-c2cn(C)nc2C)n[nH]c1=S	none
O=C(NC(NC1CCS(=O)(=O)C1)C(=O)c1cccs1)c1ccccc1 (configuration not stated)	TRPV1 PAM inconclusive
O=C(/C=C/c1ccco1)NC(=S)Nc1ccccc1O	VP16 counter inconclusive, RORg inh 11µM
Cc1ccc(CNC(=S)Nc2cc(C)ccc2OC(F)F)cc1	VP16 counter inconclusive, RORg inh 4.5µM, TRPV1 agonist inconclusive
COCc1cc(=O)[nH]c(Nc2nc(C)c3cc(OC)ccc3n2)n1	none (no result: uPA generation)
CC(CCc1ccccc1)NC(=O)Cc1ccccc1 (configuration not stated)	TRPV1 agonist inconclusive
S=C(Nc1ccc(Br)cc1)NC1CCCCC1	VP16 counter 17.8µM, RORg inh 7.94µM, TRPV1 agonist inconclusive
O=C(N/N=C/c1cc(Cl)ccc1O)c1ccccc1Br	VP16 counter 1.3µM, RORg inh 0.71µM, uPA generation 4.5µM
COc1cccc(C2C(C(C)=O)=C(O)C(=O)N2CCc2c[nH]c3ccccc23)c1 (configuration not stated)	RORg inh 112µM
CC(=O)Nc1ccc(SCCN2CCN(CC(C)C)CCC2=O)cc1	none (no result: TRPV1 PAM, uPA generation, TRPV1 agonist)
O=[N+]([O-])c1ccc(N2CCc3ccccc3C2)nc1	none
COC(=O)/C(=N\Nc1ccccc1)Sc1nnc(-c2ccc(OC)cc2)n1C	VP16 counter inconclusive, RORg inh inconclusive
O=c1c2ccccc2[nH]c(=S)n1CCCN1CCN(C2CCCCC2)CC1	none (no result: VP16 counter)
COc1cc(CNn2cn[nH]c2=S)cc(Cl)c1OCc1ccc(F)cc1	VP16 counter 3.98µM, RORg inh 7.08µM, TRPV1 agonist inconclusive
O=C(Nc1cc(Cl)cc(Cl)c1)C1CC(=O)N(C2CCCC2)C1 (configuration not stated)	uPA generation inconclusive (no result: VP16 counter, RORg inh)
Cc1cccc(S(=O)(=O)c2c(N)n(-c3ccccc3)c3nc4ccccc4nc23)c1	none
CC(C)(C)OC(=O)NCc1ccc(CNC(=O)c2[nH]cnc2C(=O)N[C@@H](Cc2ccccc2)C(=O)OC(C)(C)C)cc1	VP16 counter 20µM, RORg inh 11µM, uPA generation inconclusive
CS/C(N)=N/N=C/c1cc(Br)cc(Br)c1O	VP16 counter 2.51µM, RORg inh 0.631µM
COc1ccc(CN(Cc2ccc(C(=O)O)cc2)C(=S)Nc2ccccc2Cl)cc1OC	none
COc1cc(/C=N/NC(N)=S)ccc1OC(=O)c1ccc(C)cc1	VP16 counter inconclusive, RORg inh 20µM
C/C(=N\NC(=O)c1ccccn1)c1ccc(C(=O)O)s1	none (no result: uPA generation)
O=C(C[C@H]1C/C=C\C[C@H](NC(=O)OCC2c3ccccc3-c3ccccc32)C(=O)OC[C@H](Cc2ccccc2)NC1=O)N[C@H](CO)Cc1ccccc1	none (no result: VP16 counter, TRPV1 PAM, RORg inh, TRPV1 agonist)
CC12CCC=CC1C(c1ccc(F)c(/C=C/c3ccccc3)c1)N(Cc1ccccc1)C2=O (configuration not stated)	none (no result: TRPV1 PAM, uPA generation, TRPV1 agonist)
C=CCn1c(O)c(N=NC(=O)OCC)c2ccccc21	VP16 counter inconclusive
CCCCCCCC[N+](CCCCCCCC)(CCCCCCCC)CCCCCCCC	VP16 counter 2µM, RORg inh 4.47µM (no result: TRPV1 PAM, uPA generation, TRPV1 agonist)
Cc1ccc(C(=S)NCS(=O)(=O)c2ccc(C)cc2)cc1	VP16 counter 8.9µM, RORg inh 2.8µM (no result: TRPV1 PAM, uPA generation, TRPV1 agonist)
O=C(Nc1ccccc1N1CCOCC1)c1ccco1	none
O/C(=C\c1nc2ccccc2nc1/C=C(\O)c1ccccc1)c1ccccc1	RORg inh 10µM
C[C@H](NC(=O)CCC1CCC(=O)N1)c1ccccc1 (some centres not stated)	none (no result: VP16 counter, TRPV1 PAM, RORg inh, TRPV1 agonist)
CC1CCN(c2ccc(-c3ccc(NC(=O)C(F)(F)F)cc3)nn2)CC1	RORg inh 5.6µM
CC(=N/O)/C(C)=N\NC(=O)c1ccccn1	VP16 counter 5µM, RORg inh 6.3µM
COC(=O)Cc1ccc(NC(=S)NCc2ccc(S(N)(=O)=O)cc2)cc1	none
Cc1cc(=O)oc2cc(NC(=O)[C@H](CCCCN)NC(=O)[C@H](CC3CCCCC3)NC(=O)OCC3c4ccccc4-c4ccccc43)ccc12	none (no result: TRPV1 PAM, uPA generation, TRPV1 agonist)
CCC(=O)NC(c1cccs1)c1cc(Cl)c2ccccc2c1O (configuration not stated)	none (no result: VP16 counter, RORg inh)
Cc1ccccc1NC(=S)N1CCCN(Cc2ccc(F)cc2)C1	none
CC(C)Oc1cccc(C(=O)NC(=S)Nc2cccnc2)c1	RORg inh inconclusive
COc1cc(/C=C2\SC(=S)N(NC(=O)c3ccc(O)cc3)C2=O)ccc1O	VP16 counter inconclusive, RORg inh 11µM, TRPV1 agonist inconclusive
